We go through 98 compounds from PubChem BioAssay AID488835 (Broad Institute, 2010).

About 140 (10%) of roughly 1,400 compounds were called active.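 How the source made its calls: active means Half-maximal inhibitory dose from the fit at or below ten times the top valid tested dose; inconclusive means Invalid fit, or flat curve showing 30 to 70% inhibition; inactive means the rest.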 The list is a sample of the results. Entries that show only a call come without a potency. Potency and affinity values are given separately.

This assay deals with Lysine-specific demethylase 4C (Homo sapiens) (UniProt Q9H3R0). The assay is described as follows: inhibition of JMJD2C H3K9me3 demethylation – biochemical, DELFIA europium, cherry-picked samples, dose response (AID 488835).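 Further: signal is the H3K9me2 demethylation product detected by a dimethyl-specific antibody.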 The note with it: GST-JMJD2C(1-420); series mostly up to 6 µM.
Lysine-specific demethylase 4C (Homo sapiens), sequence (Q9H3R0 1-420 limits assumed): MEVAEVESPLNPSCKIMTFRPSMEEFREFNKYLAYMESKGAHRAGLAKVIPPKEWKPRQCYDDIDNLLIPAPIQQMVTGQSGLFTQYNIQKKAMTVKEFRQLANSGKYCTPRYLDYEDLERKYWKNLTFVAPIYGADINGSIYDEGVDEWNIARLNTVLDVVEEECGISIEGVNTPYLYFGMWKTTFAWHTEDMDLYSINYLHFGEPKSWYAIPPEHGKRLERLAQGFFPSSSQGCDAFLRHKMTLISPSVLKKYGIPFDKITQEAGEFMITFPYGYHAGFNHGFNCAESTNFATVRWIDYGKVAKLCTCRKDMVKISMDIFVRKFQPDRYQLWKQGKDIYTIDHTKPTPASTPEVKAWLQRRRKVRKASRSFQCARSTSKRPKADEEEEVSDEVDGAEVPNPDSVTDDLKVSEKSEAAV
`CC1Oc2ccccc2N(Cc2ccccc2Cl)C1=O` (stereo not drawn): the compound was classed as inactive.

Turning to `CCOC(=O)C1=C(CSc2nc(-c3ccncc3)ccc2C#N)OC(N)=C(C#N)C1c1cccnc1` (stereo not drawn), the result was inactive.

As for `CCn1c(SCC(=O)NCC(=O)Nc2ccc(F)cc2)nnc1-c1ccncc1`, the compound was classed as inactive.

Turning to `Cc1nc2sc(C(c3cccc(F)c3)N3CCOCC3)c(O)n2n1` (stereo not drawn), the compound was classed as inactive.

As for `Cc1cc(=S)c2cccc(C)c2[nH]1`, the compound was called inactive.

With `CC(C)CC1c2[nH]c3ccccc3c2CCN1C(=O)c1cnccn1` (stereo not drawn), the compound was classed as inactive.

`Cc1noc(C)c1S(=O)(=O)N(C)C[C@H]1Oc2c(cccc2N(C)C)C(=O)N([C@H](C)CO)C[C@@H]1C`: the call was inactive.

For the compound `CCOC(=O)c1c(C)[nH]c(C(=O)CN2CCOCC2)c1C`, the compound was classed as inactive.

Regarding `FC(F)(F)c1cccc(NCc2cn3cccnc3n2)c1`, the outcome was inactive.

`Cc1ccc(OCc2nnnn2-c2ccccc2)cc1`: the call was inactive.

On to `O=C(Nc1cccnc1)c1ccccc1Oc1ccccc1`, for which the outcome was inactive.

With `CCOc1cc(NC(=S)NCCOC)c(OCC)cc1NC(=O)c1cccs1`, the result was inactive.

Turning to `Cc1nnc(N(C)C(=O)c2ccccn2)s1`, the result was inactive.

Take `O=C(COc1c(CO)cc(Br)cc1CO)NC1CCCc2ccccc21` (stereo not drawn): the compound was called inactive.

Consider `CCOC(=O)N1CCN(C(=S)NC(C)(C)C)CC1`, for which the call was inactive.

For the compound `Cc1cccc(CN2CCC(Oc3ccc(C(=O)N4CCCC4)cc3)CC2)n1`, the compound was called inactive.

Consider `CCOC(=O)c1c(S(=O)(=O)NCC(=O)Nc2cccc(C)c2C)c(C)n(C)c1C`, for which the outcome was inactive.

On to `CCOC(=O)c1c(S(=O)(=O)N2CCCC(C(=O)Nc3ccc(C)cn3)C2)c(C)n(C)c1C` (stereo not drawn), for which the compound was classed as inactive.

For `CCCCCCC(=O)N1CCN(c2cc3c(cc2F)c(=O)c(C(=O)O)cn3CC)CC1`, the result was inactive.

In the case of `c1csc(Cn2nnnc2CN2CCN(c3nc4ccccc4s3)CC2)c1`, the compound was classed as inactive.

Take `O=C(NCc1nnc(SCC(=O)N2CCCC2)o1)c1c(F)cccc1Cl`: the result was inactive.

Take `CCC(=O)Nc1cc2c(C)cc(=O)oc2cc1C`: the compound was classed as inactive.

Consider `COc1ccc(C(=O)Nc2ncc3c(n2)CC(c2ccco2)CC3=O)cc1` (stereo not drawn), for which the compound was called inactive.

Regarding `O=C(Nc1ccc(-c2csc(Nc3ccc(Cl)cc3)n2)cc1)c1ccccc1`, the outcome was inactive.

In the case of `C[C@H]1CN([C@@H](C)CO)C(=O)c2cc(NC(=O)C3CCCCC3)ccc2O[C@H]1CN(C)S(=O)(=O)c1ccccc1`, the call was inactive.

Consider `COC(=O)[C@]1(C)N[C@H](CN(C)S(=O)(=O)c2ccc(C)cc2)[C@@H]2C(=O)N(Cc3ccccc3)C(=O)[C@@H]21`, for which the result was inactive.

For `O=c1oc2ccccc2c(O)c1C=NCc1ccccn1`, the compound was called inactive.

On to `Cc1ccc(Nc2nc3nonc3nc2N(C)C)cc1`, for which the outcome was inactive.

As for `O=C(CC(=O)N/N=C/c1c(F)cccc1Cl)NCc1ccccc1`, the compound was classed as inactive.

As for `COc1ccc(NC(=O)N(C)C[C@@H]2Oc3c(NC(=O)Nc4c(C)noc4C)cccc3C(=O)N([C@@H](C)CO)C[C@@H]2C)cc1`, the result was inactive.

Turning to `Cc1ccc(S(=O)(=O)Nc2ccc3c(c2)C(=O)N([C@H](C)CO)C[C@H](C)[C@@H](CN(C)Cc2ccccc2)O3)cc1`, the call was inactive.

`COCCCNC(=O)c1ccc2c(c1)CCN2S(C)(=O)=O`: the compound was called inactive.

Turning to `Nc1c(C(=O)OCC2CCCO2)c2nc3ccccc3nc2n1C1CCCC1` (stereo not drawn), the compound was called inactive.

Consider `Cn1c2ccccc2c2c(C(=O)N3CCN(c4ccccn4)CC3)cn(C3CCCC3)c(=O)c21`, for which the outcome was inactive.

In the case of `Cn1c(CNC(=O)c2ccccc2F)nnc1SCC(=O)Nc1nnc(C2CC2)s1`, the compound was called inactive.

For the compound `COC(=O)C1CN(S(=O)(=O)c2ccc(C)cc2)CCN1S(=O)(=O)c1ccc(C)cc1` (stereo not drawn), the result was inactive.

Consider `CCOC(=O)c1ccc(N2C(=O)C(C)=C(C)C2=O)cc1`, for which the result was inactive.

In the case of `CCCCCC1CC(=O)N(Cc2ccccc2)C(=O)N1` (stereo not drawn), the compound was classed as inactive.

On to `CCN1c2ccccc2-c2nc3ccccc3n2C1c1ccccn1` (stereo not drawn), for which the result was inactive.

On to `Cn1c(=O)c2c(ncn2CCN(CCO)Cc2ccccc2)n(C)c1=O`, for which the outcome was inactive.

For `CCCCN(C(=S)NC(=O)c1cc(OC)c(OC)c(OC)c1)c1c(N)n(Cc2ccccc2)c(=O)[nH]c1=O`, the result was inactive.

`CCCCC1CCC(C(=O)N(CC(C)C)c2c(N)n(Cc3ccccc3)c(=O)[nH]c2=O)CC1` (stereo not drawn): the compound was called inactive.

As for `CCN(C(=O)C(C)Sc1ccc(S(=O)(=O)N2CCOCC2)cn1)c1ccccc1` (stereo not drawn), the outcome was inactive.

As for `CCCCn1c(N)c(N(CC)C(=O)c2ccco2)c(=O)[nH]c1=O`, the outcome was inactive.

With `Cc1cccc(NCc2ccc(O)c3ncccc23)c1`, the outcome was inactive.

Turning to `COCCn1nnnc1C(c1ccccc1)N1CCN(C(=O)c2ccco2)CC1` (stereo not drawn), the outcome was inactive.

Take `Cc1ccc([N+](=O)[O-])cc1N=C(c1cccc([N+](=O)[O-])c1)N1CCOCC1`: the compound was classed as inactive.

Regarding `COc1cccc(Oc2nccc(N(C)C)c2C#N)c1`, the call was inactive.

For the compound `CC(C)CCSc1cc(NCCO)c([N+](=O)[O-])c2nonc12`, the compound was classed as inactive.

As for `COc1cc2c(cc1CNC[C@H]1O[C@@H](n3cnc4c(N)ncnc43)[C@H](O)[C@@H]1O)OCO2`, the outcome was inactive.

Turning to `CC(OC(=O)c1cccnc1SCc1cc(=O)n2ccccc2n1)c1ccccn1` (stereo not drawn), the result was inactive.

Take `CN(C(=O)c1ccc(NC(=O)Cc2ccc(NC(=O)C3CCN(C(=O)C4CC4)CC3)cc2)cc1)C1CC1`: the compound was classed as inactive.

For `O=C(Nc1c(F)cc(F)cc1Br)c1ccco1`, the compound was classed as inactive.

Consider `CC(C)NC(=O)Nc1ccc2c(c1)C(=O)N([C@H](C)CO)C[C@H](C)[C@@H](CN(C)C(=O)Nc1ccccc1)O2`, for which the compound was called inactive.

For `Nc1nc(C2CC(=O)OC23CCCCC3)cs1` (stereo not drawn), the compound was called inactive.

In the case of `CCOc1cc(/C=N/NC(=O)C(=O)N/N=C/c2ccc(O)c(OCC)c2)ccc1O`, the compound was classed as inactive.

For `O=C(O)c1ccc2c(c1)nnn2C1CCCCC1`, the compound was classed as inactive.

For `Cc1oc(C(C)(C)C)cc1C(=O)N1CCN(c2ncccc2C(F)(F)F)CC1`, the result was inactive.

`O=[N+]([O-])c1ccccc1S(=O)(=O)N1CCN(Cc2ccc3c(c2)OCO3)CC1`: the result was inactive.

With `CC(=O)c1c(C(C)=O)c(C)n(-c2nc(-c3cccs3)c(C)s2)c1C`, the result was inactive.

For the compound `COc1cc(-c2nnco2)cc(OC)c1OC`, the outcome was inactive.

For `Cc1c(NC(=O)C2Cc3ccccc3CN2C(=O)c2ccco2)c(=O)n(-c2ccccc2)n1C` (stereo not drawn), the result was inactive.

Turning to `CCCCNC(=O)CC1N=C2c3ccccc3N=C(SCC(=O)Nc3cccc(C)c3)N2C1=O` (stereo not drawn), the compound was classed as inactive.

With `O=C(CNC(=O)c1ccc(S(=O)(=O)N2CCCC2)cc1)N/N=C/c1ccccc1`, the compound was called inactive.

With `C[C@H](CO)N1C[C@H](C)[C@@H](CN(C)C(=O)Nc2ccc3c(c2)OCO3)Oc2c(NS(=O)(=O)c3ccc(F)cc3)cccc2C1=O`, the outcome was inactive.

In the case of `Cc1cc(C(=O)Nc2sc3c(c2C#N)CCC(C)C3)no1` (stereo not drawn), the compound was called inactive.

As to `COc1ccc(/C(C)=N/Nc2nccnc2Cl)cc1`, the outcome was inactive.

In the case of `CNC[C@@H]1Oc2ccc(NC(=O)Nc3cccc4ccccc34)cc2C(=O)N([C@@H](C)CO)C[C@@H]1C`, the outcome was inactive.

On to `COc1ccc(NC(=O)N(C)C[C@H]2Oc3c(NC(=O)C4CCCCC4)cccc3C(=O)N([C@H](C)CO)C[C@@H]2C)cc1`, for which the compound was called inactive.

As to `CC(=O)N/C(=C\c1ccccc1)C(=O)OCC(=O)NC1CCCC1`, the outcome was inactive.

For `Cc1ccc(S(=O)(=O)N2[C@@H](c3ccc(Cl)c(Cl)c3)C(C(=O)O)=C[C@H]2C(C)(C)C)cc1`, the result was inactive.

`NC(=O)C1CCN(c2nc(-c3ccccc3Br)cs2)CC1`: the outcome was inactive.

For the compound `CC(NC(=O)CCC(=O)c1ccc(F)cc1)C1CC2CCC1C2` (stereo not drawn), the outcome was inactive.

As for `Cc1ccc(S(=O)(=O)N2CCOC2CNC(=O)C(=O)NCCc2ccc(S(N)(=O)=O)cc2)cc1` (stereo not drawn), the compound was called inactive.

For the compound `Cn1c(=O)[nH]c(=O)c2c1nc(N1CCc3ccccc3C1)n2CCSc1nc2ccccc2s1`, the call was inactive.

As for `CC[C@H]1CCCCc2ccccc2[C@@H](C(=O)C[C@@H](O)CC(C)=O)OC1=O`, the compound was called inactive.

Regarding `Cn1c(=O)c2c(nc(NC3CCCCC3)n2Cc2ccccc2)n(C)c1=O`, the result was inactive.

`CCOc1ccc2nc(NC(=O)CS(=O)(=O)c3ccc(C)cc3)sc2c1`: the compound was called inactive.

In the case of `CC[C@@H]1C=C(C(=O)O)[C@H](c2ccc(C)cc2)N1S(=O)(=O)c1ccc(C)cc1`, the call was inactive.

As to `CCc1ccc([C@@H]2CC=C(C(=O)O)[C@H](c3ccc(Br)cc3)N2S(=O)(=O)c2ccc(C)cc2)cc1`, the result was inactive.

As for `O=C(CSc1ncccn1)NCc1ccc(F)cc1`, the outcome was inactive.

As for `C[C@H](CO)N1C[C@H](C)[C@H](CN(C)Cc2ccc(Oc3ccccc3)cc2)Oc2ccc(NC(=O)Nc3cccc4ccccc34)cc2CC1=O`, the outcome was inactive.

`COc1ccc(N2CCN(C(=O)Cn3nnc(-c4ccc(N(C)C)cc4)n3)CC2)cc1`: the call was inactive.

For `Cc1nn(Cc2ccc([N+](=O)[O-])cc2)c(=O)n1-c1cccc(Cl)c1`, the call was inactive.

Turning to `O=C(c1oc(=O)c2ccccc2c1-c1ccccc1)N1CCOCC1`, the compound was called inactive.

Turning to `O=C(CSc1ncccn1)Nc1ccc(S(=O)(=O)N2CCCCC2)cc1`, the call was inactive.

As for `O=C(Nc1ccccc1)Nc1ccc(S(=O)(=O)N2CCCCC2)cc1`, the compound was classed as inactive.

For `Cc1noc(C)c1NC(=O)Nc1cccc2c1O[C@H](CN(C)S(=O)(=O)c1cccs1)[C@@H](C)CN([C@H](C)CO)C2=O`, the compound was classed as inactive.

As for `COC(=O)c1cc(OC)c(OC)cc1NC(=O)Cn1nnc(-c2ccccc2Cl)n1`, the compound was classed as inactive.

For the compound `CC12CN3CC(C)(CN(C1)C3c1ccc3ccccc3c1O)C2=O` (stereo not drawn), the compound was called inactive.

For the compound `COc1ccc2c(C(=O)NCCCCO)c(-c3ccc(S(C)(=O)=O)cc3)sc2c1`, the call was inactive.

Consider `C#CC[N+]1(CC#Cc2ccc(C#CC[N+]3(CC#C)CCOCC3)cc2)CCOCC1`, for which the compound was called inactive.

`CSc1nc(N2CCN(C)CC2)c2c(c1C#N)CC(C)(C)OC2`: the compound was called inactive.

Consider `Cc1ccc(NC(=O)CSc2ncccn2)c([N+](=O)[O-])c1`, for which the result was inactive.

For `Nc1nnc(SC2CC(=O)N(c3ccccc3)C2=O)s1` (stereo not drawn), the outcome was inactive.

In the case of `C=CCN(C(=O)Nc1ccccc1)C1CC(=O)N(c2ccc(OC)cc2)C1=O` (stereo not drawn), the compound was called inactive.

`Cc1nnc2c(N3CCN(C(=O)c4ccco4)CC3)nc3ccccc3n12`: the compound was classed as inactive.

In the case of `Cc1c(C(=O)Nc2ccc3c(c2)OCO3)sc2ncn(CC(=O)N3CC(C)CC(C)C3)c(=O)c12` (stereo not drawn), the compound was called inactive.
